Measurements taken from ChEMBL document CHEMBL3433997, “St. Jude Leishmania screening dataset” (2016).
Several values for one entry are separate records, joined by “and”; a condition that tells them apart may be missing. Equal entries are not always repeated.

What was measured:
Assay type in all cases: functional
[1] = biological target: Solute carrier family 2, facilitated glucose transporter member 1 (Homo sapiens) (UniProt P11166); assay: ST_JUDE_LEISH: Cytotoxicity at 2uM final concentration against transgenic Leishmania Mexicana promastigotes LmGLUT1 that are glucose transport deficient and complemented with the human glucose transporter GLUT1. Activity is measured by DNA content using SYBR green in vitro
[2] = biological target: Hexose transporter 1 (Plasmodium falciparum) (UniProt O97467); assay: ST_JUDE_LEISH: Cytotoxicity at 2uM final concentration against transgenic Leishmania Mexicana promastigotes LmPfHT that are glucose transport deficient and complemented with the Plasmodium falciparum hexose transporter. Activity is measured by DNA content using SYBR green in vitro
[3] = biological target: Glucose transporter (Leishmania mexicana) (UniProt O61059); assay: ST_JUDE_LEISH: Cytotoxicity at 2uM final concentration against transgenic Leishmania Mexicana promastigotes LmGT2 that are glucose transport deficient and complemented with the L. Mexicana glucose transporter 2. Activity is measured by DNA content using SYBR green in vitro

Solute carrier family 2, facilitated glucose transporter member 1 (Homo sapiens), sequence (P11166 whole entry): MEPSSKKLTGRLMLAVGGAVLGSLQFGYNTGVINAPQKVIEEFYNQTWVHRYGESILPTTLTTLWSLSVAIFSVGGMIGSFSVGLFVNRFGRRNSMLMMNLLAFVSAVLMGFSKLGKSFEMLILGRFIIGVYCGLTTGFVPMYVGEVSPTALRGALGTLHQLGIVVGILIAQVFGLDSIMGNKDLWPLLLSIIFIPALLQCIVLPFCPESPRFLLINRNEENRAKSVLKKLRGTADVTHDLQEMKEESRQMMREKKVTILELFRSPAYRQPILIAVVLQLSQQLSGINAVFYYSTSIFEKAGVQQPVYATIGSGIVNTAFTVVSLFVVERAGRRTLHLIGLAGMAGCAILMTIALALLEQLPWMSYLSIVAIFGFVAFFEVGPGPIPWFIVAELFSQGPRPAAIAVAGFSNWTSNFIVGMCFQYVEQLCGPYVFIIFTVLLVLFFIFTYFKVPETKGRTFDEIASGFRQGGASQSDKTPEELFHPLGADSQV

Row | Structure (SMILES) | inhibition [1] | inhibition [2] | inhibition [3]
1 | O=C(c1cc(C(=O)NCc2ccc(Cl)cc2)c(=O)n(Cc2ccc(Cl)cc2)c1)c1cc(Cl)ccc1O | -1% | -1.29% | 3.58%
2 | CS(=O)(=O)Nc1ccc2[nH]cc(C3CCN(CC4CCN(C(=O)/C=C/c5ccc(Cl)c(Cl)c5)CC4)CC3)c2c1 | 4.43% | 3.49% | 4.09%
3 | O=C(/C=C/c1ccc(Cl)c(Cl)c1)N1CCC(CN2CCC(c3c[nH]c4ccc(NS(=O)(=O)c5cccs5)cc34)CC2)CC1 | 6.53% | 5.86% | 5.21%
4 | CSc1nccc(-c2ccc(S(=O)(=O)NC3CCC(CN4CCC(c5c[nH]c6ccccc56)CC4)CC3)s2)n1 (stereo not given) | 2.14% and 2.23% | 0.65% and 1.79% | 2.7% and 0.3%
5 | COCCNCc1ccc(-c2ccc(CN(C(=O)Nc3ccccc3)C3CCN(Cc4ccccc4)CC3)cc2)cc1 | 7.17% | 4.93% | 5.08%
6 | O=C(/C=C/c1ccc(Cl)c(Cl)c1)NC1CCC(CN2CCC(c3c[nH]c4ccc(O)cc34)CC2)CC1 (stereo not given) | 1.43% and 1.97% | 0.14% and 2.98% | -2.67% and 3.13%
7 | CC[C@H]1CN2CC[C@H]1C[C@H]2[C@H](O)c1cc(-c2ccccc2C)nc2ccc(OC)cc12 | 0.33% | 0.37% | -4.71%
8 | Cc1cccc(N2CCN(Cc3cc(Cl)ccc3O)CC2)c1C | 0.93% | 1.18% | 3.25%
9 | CC[C@H]1CN2CC[C@H]1C[C@H]2[C@H](O)c1ccnc2ccc(C#N)cc12 | 0.59% | 1.86% | 2.19%
10 | COC(C(=O)OCCC1CCCN1C)(c1ccccc1)C1CCCCC1 (stereo not given) | 11.6% | 10.5% | 10.5%
11 | CC[C@H]1CN2CC[C@H]1C[C@H]2[C@H](O)c1cc(-c2ccc(F)cc2C)nc2ccc(OC)cc12 | 4.97% | 1.01% | 2.55%
12 | COc1cc(NC(=O)c2nn(CCCN3CCC4(CC3)C(=O)NCN4c3ccccc3)cc2-c2ccc(Cl)c(Cl)c2)cc(OC)c1OC | -0.06% | 8.62% | 0.13%
13 | CCCc1c(C(=O)NC2CCC(CN3CCC(c4c[nH]c5ccccc45)CC3)CC2)cnn1-c1c(Cl)cc(Cl)cc1Cl (stereo not given) | 4.74% | 3.29% | 3.07%
14 | Cc1[nH]c2ccc(O)cc2c1C1CCN(CC2CCC(NC(=O)/C=C/c3c(Cl)cccc3Cl)CC2)CC1 (stereo not given) | 1.67% | 0.48% | 3.62%
15 | O=C(/C=C/c1cccc(Cl)c1)NC1CCC(CN2CCC(c3c[nH]c4ccccc34)CC2)CC1 (stereo not given) | 2.39% and 2.9% | 2.82% and 1.43% | -0.58% and 2.44%
16 | CC(C)n1ncc2c(C(=O)Nc3ccc(C#N)c(Cl)c3)cc(C3CC3)nc21 | 2.24% | 1.01% | 3.4%
17 | O=C(/C=C/c1ccc(Cl)c(Cl)c1)NC1CCC(CN2CCC(c3c[nH]c4ccccc34)CC2)CC1 (stereo not given) | 2.35% | 1.2% | 1.83%
18 | CCCCCCCCNCC(O)c1ccc(Cl)c(Cl)c1 (stereo not given) | 2.51% | 3.44% | 1.24%
19 | Cc1nc(C)c(-c2ccc(Oc3ccc(OC(F)(F)F)cc3)cc2)c(OC(=O)N(CCNC(C)C)C(C)C)c1Br | 5.43% | 8.45% | 5.04%
20 | CS(=O)(=O)Nc1ccc2[nH]cc(C3CCN(CC4CCC(NC(=O)/C=C/c5ccccc5Cl)CC4)CC3)c2c1 (stereo not given) | -1.96% | 1.23% | -0.23%
21 | CCCCCc1cc(O)c2c(c1)OC(C)(C)CC2C1=CCN(Cc2ccccc2)CC1 (stereo not given) | 2.07% | 2.23% | 2.74%
22 | O=C(/C=C/c1ccc(Cl)c(Cl)c1)NC1CCC(CN2CCC(c3c[nH]c4cc(O)ccc34)CC2)CC1 (stereo not given) | 3.03% | 0.88% | -0.33%
23 | CCc1ccc(CN2CCC(CN(C(=O)c3ccccc3)c3ccc(Cl)cc3)CC2)cc1 | 8.24% | 5.97% | 5.04%
24 | O=C(C=Cc1ccccc1Br)NC1CCC(CN2CCC(c3c[nH]c4ccccc34)CC2)CC1 (stereo not given) | 9.4% and 3.03% | 3.62% and 2.4% | 0.32% and 2.12%
25 | S=C(Nc1ccc2c(c1)OCCO2)NC1CCC(CN2CCC(c3c[nH]c4ccccc34)CC2)CC1 (stereo not given) | 0.68% and -2.92% | -3.08% and -1.27% | 4.46% and -3.36%
26 | O=C(/C=C/c1ccc(Cl)c(Cl)c1)N1CCC(CN2CCC(c3c[nH]c4ccc(O)cc34)CC2)CC1 | 1.04% | -0.44% | 4.21%
27 | CC[C@H]1CN2CCc3cc(OC)c(OC)cc3[C@@H]2C[C@@H]1C[C@H]1NCCc2cc(OC)c(OC)cc21 | 96.8% | 94% | 90.3%
28 | O=C(/C=C/c1ccc2ccccc2c1)NC1CCC(CN2CCC(c3c[nH]c4ccccc34)CC2)CC1 (stereo not given) | 1.06% | 1.84% | 3.4%
29 | CCCC(=O)c1c(O)c2ccccc2oc1=O | 6.46% | 7.19% | 5.83%
30 | O=C1c2ccccc2CCC1CCN1CC=C(c2c[nH]c3ccccc23)CC1 (stereo not given) | 2.89% | 3.52% | 3.16%
